Screens (PubChem)
Pf growth 48h: P. falciparum growth inhibition at 48 hours (one generation). 5.9% of 310,000 active. P. falciparum luciferase growth in erythrocytes, 48 h. Potency, µM (doses to about 28.7 µM), for inactives: at the highest dose activity change, negative = inhibition, most hits filed as inhibitors; further: on the % scale 0 is the no-effect control and ±100 the full control effect
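Growth was read as firefly luciferase luminescence after a 48 h, 37 C, 5% CO2 exposure of compounds to reporter-bearing P. falciparum cultures (0.1% parasitemia, 2% hematocrit final) in Albumax-supplemented RPMI 1640.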
Pf growth 96h: P. falciparum growth inhibition at 96 hour, primary screen for plastid delayed-death inhibitors. P. falciparum luciferase reporter growth, 96 h. Potency, µM (titrated, usually from 28.7 µM), for inactives: at the highest dose activity change, negative = inhibition, usual class: inhibitors. 6.9% of 320,000 active. AID 504834; further: on the % scale 0 is the no-effect control and ±100 the full control effect
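Two-generation exposure (96 h) targets delayed-death phenotype. Reporter parasites carrying integrated firefly luciferase, in red cells at 2% hematocrit and 0.05% parasitemia final, kept at 37 C, 5% CO2; luminescence loss indicates inhibition.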
AMA1 RON2 block: inhibitors of Plasmodium falciparum AMA1-RON2 interaction; AlphaScreen AMA1-biotinylated RON2 peptide binding; Potency, µM (doses to about 58.2 µM), for the others: at the top dose activity change, negative = inhibition, usual class: inhibitors; 0.2% of 360,000 active; AID 720542;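 further: 0% = vehicle wells and -100% = peptide control; nearly all actives have a fitted effect of over 45% in size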
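AMA1 (3D7) with his tag at 25 nM final met compounds first, then biotinylated RON2 peptide at 25 nM; detection used donor plus acceptor beads, 10 µg/mL apiece, read by AlphaScreen after 30 min at room temperature.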
NS1 function inh: influenza NS1 inhibition | 0.4% of 270,000 active | Potency, µM (doses to about 46.1 µM), without a hit: top-dose activity, positive = more growth; calls by dose curve; further: actives are rising curves; nearly all actives have a fitted effect of over 50% in size
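Recovery from NS1-induced slow growth read by OD600 in budding yeast switched to galactose assay medium (pH 6.0, -URA) at 1:100 dilution. Compound 23 nl per well; the matching strain lacking NS1 serves as control.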
Sm TGR block: inhibitors of Schistosoma mansoni thioredoxin glutathione reductase; 3% of 360,000 active; Q962Y6; AID 485364; purified TGR, DTNB reduction, TNB absorbance 405 nm; Potency, µM (top dose mostly 114 µM), without a hit: at the top dose activity change, negative = inhibition, most hits filed as inhibitors; further: on the % scale 0 is the no-effect control and ±100 the full control effect; nearly all actives have a fitted effect of over 60% in size
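TGR 20 nM + NADPH 100 uM (dispensed conc.), cpd preinc 15 min RT; start with NADPH (500 uM addition) then DTNB (15 mM addition). Kinetic TNB absorbance, 405 nm filter. Four-parameter Hill fit across titration.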
Active calls of the source: *; u = inconclusive; x = no result shown; [ ] = remark or other dose. Compounds with a hit are over-represented: about 11% of the library has one in this group of screens. Unless noted, the call rests on the fitted dose curve; in most records, active means well fitted curve in the direction sought with a large enough effect; inconclusive means small, poorly fitted or top-dose-only effect, or another doubt; inactive means no such curve, though single readings can be large; an effect the other way counts as inactive or inconclusive. Potency means the concentration at half of the fitted maximal effect.

SMILES	Pf growth 48h	Pf growth 96h	AMA1 RON2 block	NS1 function inh	Sm TGR block
Cc1ccc(C)c(NC(=S)NC(NC(=O)OCc2ccccc2)C(Cl)(Cl)Cl)c1 (stereo not given)	u	9.3µM*	18%	14%	-22%
Cc1csc2ncnc(N3CCN(C(=O)Nc4ccc(OC(F)(F)F)cc4)CC3)c12	u	u	3%	-56%	13%
Cc1occc1-c1nnc(SCC(N)=O)n1Cc1ccccc1	12%	x	11%	-2%	8%
Cc1cccc(OCC(=O)N/N=C/C=C/c2ccco2)c1	15%	45%	8%	14%	40µM*
O=C(NCC1CCCCC1)c1ccc(F)c(S(=O)(=O)N2CCOCC2)c1	u	7.4µM*	3%	x	-2%
O=c1c2ccccc2nnn1CSc1nnc(-c2ccco2)o1	-3%	1.2µM*	0%	-18%	-1%
O=C(NN=Cc1cc(Br)c(O)c(Br)c1)c1ccccc1NS(=O)(=O)c1cccs1	x	x	63%	x	x
COC(=O)CSc1ccc(S(=O)(=O)N2CCOCC2)cc1[N+](=O)[O-]	20%	10µM*	12%	-6%	-4%
CCCc1ccc(-c2csc(NC(=O)C3=COCCO3)n2)cc1	139%	222%	9%	x	10%
CN(c1ccccc1)S(=O)(=O)c1cccc(NC(=O)Cc2n[nH]c(=O)c3ccccc23)c1	u	u	-12%	x	-4%
O=C(CSCc1ccccc1)N1CCN(c2ccccc2)CC1	72%	u	4%	-10%	-9%
CCn1c(SCC(=O)N2CCc3ccccc32)nnc1-c1c[nH]c2ccccc12	9.3µM*	x	17%	-28%	5%
COc1ccc(Cl)cc1NC(=O)CCCn1c(=O)c2cccn2c2cccnc21	x	x	-4%	x	1%
Cc1ccc(CN2CCCn3nc(C(=O)NC(C)C)cc3C2=O)cc1	x	x	x	x	2%
CCC(C)C1NC(=O)C(NC(=O)C(CC(C)C)N(C)C(=O)C2CCCN2C(=O)C(C)O)C(C)OC(=O)C(Cc2ccc(OC)cc2)N(C)C(=O)C2CCCN2C(=O)C(CC(C)C)NC(=O)[C@H](C)C(=O)[C@H](C(C)C)OC(=O)CC1O (stereo not given in full)	x	x	-6%	x	x
Cc1cc(-c2nnc(SCC(=O)Nc3c(C)cccc3C)n2N)n[nH]1	-17%	-18%	-8%	0%	0%
C/C(=N\NC(=O)C1(C)NC(C)(C)Cc2ccccc21)c1ccccc1 (stereo not given)	u	-6%	-8%	3%	x
CCOc1ccc(/C=C2/Sc3ccc(C(=O)NCC4CCCO4)cc3N(C)C2=O)cc1OC (stereo not given)	8.3µM*	13µM*	-17%	8%	u
CC(=O)c1cnc(N(C)C)s1	1%	13µM*	12%	0%	-5%
CC(/C=C/c1ccccc1F)=N\NC(=O)c1cccc(F)c1	2%	-23%	106%	x	-9%
O=C(Nc1ccc(Cl)cc1)Nc1nc(-c2sccc2Br)cs1	8.3µM*	9.3µM*	-16%	9%	-16%
CSCCC(NS(=O)(=O)c1ccc(C)cc1)C(=O)N1CCN(C(c2ccccc2)c2ccccc2)CC1 (stereo not given)	3.7µM*	6.6µM*	0%	x	-19%
O=C(NC(=S)Nc1ccccc1Br)c1cccnc1	-3%	0%	34%	2%	18µM*
CC(C)Oc1ccc(-c2cc(C(=O)NCCN3CCOCC3)c3ccccc3n2)cc1	2.3µM*	31%	4%	-1%	-6%
COc1ccc(C(=O)NCCn2cc(SCC(=O)Nc3ccccc3)c3ccccc32)cc1OC	x	x	x	x	1%
SMILES	Pf growth 48h	Pf growth 96h	AMA1 RON2 block	NS1 function inh	Sm TGR block
N#CC(CCc1ccc([N+](=O)[O-])cc1)(CCc1ccc([N+](=O)[O-])cc1)C(N)=O	x	x	-7%	x	x
CC(C)c1ccc(NC2CCCN(C(=O)c3cccc4nccnc34)C2)cc1 (stereo not given)	0%	4.7µM*	-18%	-3%	5%
Cc1cccc(/C=C2\Sc3ccc(C(=O)NCC4CCCO4)cc3N(C)C2=O)c1 (stereo not given)	u	u	-8%	11%	-3%
CCc1nnc(NC(=O)c2cc(-c3ccccn3)nc3ccccc23)s1	20%	2%	0%	x	-7%
O=C(NCc1ccc(F)cc1)C(=O)Nc1nc(C23CC4CC(CC(C4)C2)C3)cs1	12µM*	-29%	62%	-17%	84%
CSCc1c(C(=O)N2CCCc3ccccc32)oc2ccccc12	12µM*	-53%	u	x	-2%
Cc1noc(C(C)C)c1C(=O)Nc1ccc(-c2nnc3n2CCCCC3)cc1	u	u	-7%	x	-9%
C[C@H]1CN([C@@H](C)CO)C(=O)CCCn2nncc2CO[C@@H]1CN(C)Cc1ccncc1	x	x	7%	x	x
COc1ccc(NC(=O)CSc2nc3ccccc3c(=O)n2CCC(=O)NC2CCCCC2)c(OC)c1	x	x	x	x	1%
Cc1ccc(NC(=O)C(NS(=O)(=O)c2ccc3c(c2)CCC(=O)N3)c2ccccc2)cc1C (stereo not given)	x	x	x	x	-20%
CC(=O)Oc1ccc(OC(C)=O)c(S(=O)(=O)c2ccc(C)c(C)c2)c1	23%	12µM*	1%	-6%	u
Cc1cccc(C)c1OCC(=O)N/N=C/C=C/c1ccco1	0%	0%	12%	x	16µM*
Cc1ccc(C)c(S(=O)(=O)C(C#N)c2nc3ccccc3nc2N2CC(C)OC(C)C2)c1 (stereo not given)	13µM*	-24%	3%	-10%	2%
CCOC(=O)c1cc(CC)sc1NC(=O)c1ccc2c(c1)OCCO2	1%	x	14%	11%	1%
CCOc1ccnc2c1c(=O)n(Cc1cc(OC)cc(OC)c1)c(=O)n2C	u	u	7%	5%	8%
COc1cc(C)c(CN2CC=C(c3ccc(F)cc3)CC2)cc1C	40%	12µM*	u	-6%	1%
CC(C)(C)c1cnnn1-c1ccc(C(=O)CCl)cc1	-6%	51%	2%	-38%	8.9µM*
Nc1cc(=O)nc(SCC(=O)Nc2ccc(F)cc2)n1-c1ccc(Cl)cc1	x	x	x	x	6%
COC(=O)c1cc(NC(=O)/C=C/c2ccccc2)ccc1O	130%	35%	x	-8%	17%
O=C(NC1CCCCC1)n1c(=O)oc2ccc(Cl)cc21	20%	14%	8%	-14%	-3%
Cc1nc(P(=O)(c2ccccc2)c2ccccc2)c(N2CCOCC2)o1	u	2%	3%	1%	4%
Cc1ccccc1N1CCN(C(=O)NCc2cccc(Cl)c2)CC1	u	u	8%	-24%	0%
Cc1ccc(-c2nc3nc(C)cc(N4CCN(c5cc(Cl)ccc5C)CC4)n3n2)cc1	x	x	x	x	-33%
CN1C(=O)C2(c3ccccc31)C1CCCC=C1C(C#N)=C(N)C2(C#N)C#N (stereo not given)	-19%	-17%	1%	24%	20µM*
COc1cc(/C=c2\s/c(=C(/C#N)C(=O)N3CCCC3)n(-c3ccccc3)c2=O)ccc1O	x	20%	-1%	4%	18%[11.4 µM]
Cc1cccc(-n2c(Cc3ccccc3)nnc2SCC(=O)N2CCOCC2)c1	x	4.1µM*	0%	-10%	3%[11.4 µM]
